mHTT-CaM PPI inh – mHTT-calmodulin interaction abrogation | P42858 | AlphaScreen His-mHTT/GST-CaM binding, luminescence | inhibition, % at 15 µM | 190,000 compounds, 3.6% hits | AID 1671202;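 also: 0% = both proteins with DMSO and 100% = one protein alone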
Pf apPOL block – Pf-apPOL DNA polymerase inhibition | Recombinant Pf-apPOL, molecular beacon fluorescence, 1.5 h | inhibition, % at 10 µM | 210,000 compounds, 0.25% hits
Active calls of the source: *; i = inactive; . = no result given; + = active, no number; ! = not active in a repeat. The list is not random: actives were taken first. Their share in the collection is about 3.6%. Rule as the data show it: active = inhibition above about 50%; inactive = the rest.

SMILES	mHTT-CaM PPI inh	Pf apPOL block
O=C(NCc1ccncc1)C(=O)Nc1ccc(Cl)c(Cl)c1	5	-3
CCCCN1CCN(C(=O)C2CCc3sc(C(=O)N4CCCC4)cc3C2)CC1 (centres undefined)	11	-2
Cc1ccnc(NC(c2ccccc2[N+](=O)[O-])c2ccc3cccnc3c2O)c1 (centres undefined)	100*	-3
CCC(CO)Nc1ncnc2c1cnn2-c1ccccc1 (centres undefined)	10	-4
CCOC(=O)N1CCc2nn(CC(=O)Nc3ccccc3CC)c(=O)cc2C1	-1	-4
COc1ccc(C(=O)Nc2ccc(N3CCCC3)cc2)cc1OC	7	-9
CCCN1CCc2nc(Nc3ccccc3OC)ncc2C1	1	96*
Cc1cc(C)n(-c2nc(-c3ccco3)cc(C(F)(F)F)n2)n1	-3	-10
Cc1[nH]nc(-c2ccc(O)c(O)c2O)c1-c1ccccc1	91*	0
CN(C)CCNC(=O)C1CCN(Cc2cc3ccccc3n2Cc2ccccc2)CC1	100*	5
COc1cc(-c2c(CCO)sc3ccccc23)cc(OC)c1OC	97*	-13
Cc1ccc(C(=O)N2CCC(n3c(-c4ccoc4)nc4cccnc43)C2)cc1C (centres undefined)	33	-1
O=C(CC1COc2ccccc2NC1=O)NCCc1cccs1 (centres undefined)	-5	-7
O=C(c1n[nH]c2ccccc12)N1CCc2nc3cc(-c4ccccc4Cl)[nH]n3c(=O)c2C1	89*	21
COc1cccc(C2=CC(c3ccc(OC)c(OC)c3)n3c(nc4ccccc43)N2)c1 (centres undefined)	25	-7
COc1ccc(Cl)cc1C1=N/C(=C/c2ccccc2)C(=O)O1	6	-2
COc1cc(NS(=O)(=O)c2ccc(NC(=O)c3ccc(OC(C)C)cc3)cc2)nc(OC)n1	9	-11
O=C(CS(=O)(=O)Cc1ccccc1)Nc1nc(-c2ccccn2)cs1	87*	-74
Cc1cc2ccccc2n1CCNC(=O)C(C)(C)Oc1ccc(Cl)cc1	60*	-2
NC(=O)c1c(Nc2ccc3c(c2)OCO3)sc(C(=O)c2ccc(Cl)cc2)c1N	56*	-4
N#C/C(=C\c1c[nH]c2ccccc12)c1[nH]nc(N)c1C#N	54*	1
COc1cc([N+](=O)[O-])cc2c1OC1(C=C2)N(C)c2ccccc2C1(C)C (centres undefined)	71*	-14
CC1=CC(=NC(=NS(=O)(=O)c2ccc(C)cc2)c2ccccc2)C(C)=CC1=O	59*	-1
Fc1ccc(C2Nc3c(Cl)cccc3C3C=CCC32)cc1 (centres undefined)	37	0
O=C1OC(c2ccc([N+](=O)[O-])cc2)=N/C1=C\C(Cl)=C\c1ccccc1	24	-1
SMILES	mHTT-CaM PPI inh	Pf apPOL block
CCOc1cc([N+](=O)[O-])cc(C=Nc2ccc3ncccc3c2)c1O	32	-2
Cc1ccc(CNC(=O)c2cc3n(n2)CCCN(Cc2cccc(C)c2)C3=O)cc1	-1	-2
Cc1cccc(NC(=O)N2CCCC(CCC(=O)NCc3cccc(Cl)c3)C2)c1 (centres undefined)	-12	1
Cc1nc(CC(=O)Nc2cc(F)cc(F)c2)cs1	1	-3
O=C(c1nn2c(c1Cl)NC(c1cccs1)CC2C(F)(F)F)N1CCCC1 (centres undefined)	12	-6
O=C(CCn1c(=O)[nH]c2ccsc2c1=O)N1CCN(c2ccccn2)CC1	0	-2
Cc1ccccc1/C=C1\C(=O)Nc2ccc(Br)cc21	97*	-4
C#CCOc1c(Br)cc(/C=C2\C(=O)ON=C2C)cc1OCC	24	12
Cc1ccccc1-n1nc2c(c1NC(=O)c1ccc([N+](=O)[O-])cc1)CSC2	84*	3
COc1ccccc1N1CCN(C(C)C(=O)Nc2ccc(F)cc2)CC1 (centres undefined)	8	-3
COc1cc(NCc2ccccc2Cl)cc(OC)c1	75*	3
CCOc1ccc(NC(NC(=O)/C=C/c2ccccc2)C(Cl)(Cl)Cl)cc1 (centres undefined)	36	1
CCCCNc1nc(SCC(=O)c2ccc(O)c(O)c2)nc2ccccc12	64*	-5
Cc1ccc(C)c(CN2C(=O)NC3(CCN(C(=O)Cc4ccc(Cl)cc4)CC3)C2=O)c1	58*	-4
COc1cccc(C(=O)Nc2cccc(-c3nc4ccccc4s3)c2)c1	-6	0
O=C(NCc1ccco1)NC1(C(F)(F)F)Oc2ccc(Cl)cc2O1 (centres undefined)	-1	1
CCC[C@H]1[C@@H](NC(=O)c2ccc(Cl)c(C(F)(F)F)c2)CC[C@@]23CCCN2C(=O)CCC[C@@H]13	96*	3
O=C(/C=C/c1cccc([N+](=O)[O-])c1)Nc1ccccn1	2	-4
O=C1CC(C(=O)N2CCc3ccccc3C2)CN1CCc1c[nH]c2ccc(Cl)cc12 (centres undefined)	65*	3
CN(C)c1nc2cc(C(=O)NCC3CC3)sc2n1-c1ccccc1	7	1
CNC(=O)C1CN(C(=O)c2cc(OC)c(OC)c(OC)c2)CC12CCCC2 (centres undefined)	-8	0
CCN(CC)c1ccc(CNC(=O)c2ccc3[nH]c4c(c3c2)CN(C(C)=O)CC4)cc1	69*	0
O=[N+]([O-])c1ccc(O)c(C2=NNC(c3ccncc3)C2)c1 (centres undefined)	30	-2
O=C(c1cn2c(n1)COCC2)N1CCC(Cc2ccccc2)CC1	35	-5
COc1ccc(N=Cc2ccc(O)c3c2OC(N)=C(C#N)C3c2cccc([N+](=O)[O-])c2)cc1 (centres undefined)	99*	-6
SMILES	mHTT-CaM PPI inh	Pf apPOL block
COc1ccccc1N1CCN(C(=O)CC(c2ccccc2)c2ccccc2)CC1	76*	2
COc1cc(NC(=O)Cc2ccc(Br)cc2)c(OC)cc1Cl	-2	-8
O=C1CCC(=O)N1c1ccccc1N1CCOCC1	.	-2
Cc1cc(C)c(S(=O)(=O)N2CCc3ccccc32)cc1[N+](=O)[O-]	8	-7
OC(C#Cc1ccccc1)c1cccs1 (centres undefined)	7	0
COc1cccc(CN2CCc3nc(N4CCCC4)ncc3C2)c1OC	88*	4
COC(=O)c1ccccc1C(=O)N(CC1CCCO1)c1nc2c(Cl)cccc2s1 (centres undefined)	-14	-2
Brc1ncnc2nc[nH]c12	-5	.
COc1ccc(C2=NN(C(=O)c3ccco3)C(c3cc4ccc(OC)cc4nc3Cl)C2)cc1 (centres undefined)	3	-5
COc1ccc(C2=NN(C(=O)CN3CCC(C)CC3)C(c3ccccc3C)C2)cc1 (centres undefined)	32	-2
CCCCSc1nnc2c(n1)OC(/C=C/c1ccco1)Nc1ccccc1-2 (centres undefined)	32	16
CCC1(CC)OC(c2cccc([N+](=O)[O-])c2)Nc2ccccc21 (centres undefined)	28	5
CCOc1ccccc1CNC(=O)C1CCN(c2ccncc2)CC1	-9	-2
Cc1cc(NC(=O)c2ccc(-n3ccnc3)nn2)no1	54*	17
CCn1c(=O)c(-c2ccc(C(=O)NC3CCCCC3)cc2)nc2ccccc21	-4	-6
NC(CC1CC1(Cl)Cl)=NOC(=O)c1ccccc1 (centres undefined)	.	-4
CN1CCC(N2CCN(C(=O)c3cc4cn(C5CCCC5)cc4s3)CC2)CC1	30	-3

Assay outcomes: PubChem, University of Kansas High Throughput Screening Laboratory
